Reference: publication PMC12214610

Legend:
[1] = biological target: 30S ribosome-binding factor (UniProt P0A7G2)
[2] = biological target: Large ribosomal subunit protein uL24 (UniProt P60624)
[3] = biological target: Small ribosomal subunit protein uS13 (UniProt P0A7S9)
Actin, cytoplasmic 2 = Actin, cytoplasmic 2 (UniProt P63261)
[4] = biological target: Elongation factor 1-alpha 1 (UniProt P68104)
[5] = biological target: Heat shock 70 kDa protein 1B (UniProt P0DMV9)
[6] = biological target: Heat shock cognate 71 kDa protein (UniProt P11142)
[7] = biological target: Peptidyl-prolyl cis-trans isomerase A (UniProt P62937)
[8] = biological target: Adenylyl cyclase-associated protein 1 (UniProt Q01518)
Cofilin-1 = Cofilin-1 (UniProt P23528)
[9] = biological target: DNA-binding protein HU-beta (UniProt P0ACF4)
[10] = biological target: Large ribosomal subunit protein bL9 (UniProt P0A7R1)
[11] = biological target: Large ribosomal subunit protein eL20 (UniProt Q02543)
[12] = biological target: Large ribosomal subunit protein eL24 (UniProt P83731)
[13] = biological target: Small ribosomal subunit protein uS11 (UniProt P62263)
[14] = biological target: Small ribosomal subunit protein uS4 (UniProt P46781)
[15] = biological target: Large ribosomal subunit protein eL6 (UniProt Q02878)
[16] = biological target: Large ribosomal subunit protein uL2 (UniProt P60422)
[17] = biological target: Large ribosomal subunit protein uL22 (UniProt P61175)
[18] = biological target: Large ribosomal subunit protein uL4 (UniProt P36578)
[19] = biological target: Small ribosomal subunit protein bS21 (UniProt P68679)
[20] = biological target: Small ribosomal subunit protein uS19 (UniProt P0A7U3)

Heat shock cognate 71 kDa protein, sequence (P11142 whole entry): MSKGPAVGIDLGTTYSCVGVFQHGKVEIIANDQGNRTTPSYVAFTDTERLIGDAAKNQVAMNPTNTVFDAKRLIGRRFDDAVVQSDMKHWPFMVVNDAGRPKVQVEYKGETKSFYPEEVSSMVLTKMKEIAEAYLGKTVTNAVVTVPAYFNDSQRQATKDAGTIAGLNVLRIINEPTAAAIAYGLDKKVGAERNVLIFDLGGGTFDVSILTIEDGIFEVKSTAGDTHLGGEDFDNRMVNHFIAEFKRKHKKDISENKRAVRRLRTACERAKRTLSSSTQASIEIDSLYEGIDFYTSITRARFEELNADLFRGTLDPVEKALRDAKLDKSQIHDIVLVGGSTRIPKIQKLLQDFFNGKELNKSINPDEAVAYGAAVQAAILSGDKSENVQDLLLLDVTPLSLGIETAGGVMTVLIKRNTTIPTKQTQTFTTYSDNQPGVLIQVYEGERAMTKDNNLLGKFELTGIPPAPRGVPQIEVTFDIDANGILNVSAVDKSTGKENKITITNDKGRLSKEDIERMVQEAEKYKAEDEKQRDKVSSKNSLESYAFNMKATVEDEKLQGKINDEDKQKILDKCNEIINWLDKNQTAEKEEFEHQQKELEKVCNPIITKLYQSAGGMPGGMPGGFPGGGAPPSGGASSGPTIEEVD
Heat shock 70 kDa protein 1B, sequence (P0DMV9 whole entry): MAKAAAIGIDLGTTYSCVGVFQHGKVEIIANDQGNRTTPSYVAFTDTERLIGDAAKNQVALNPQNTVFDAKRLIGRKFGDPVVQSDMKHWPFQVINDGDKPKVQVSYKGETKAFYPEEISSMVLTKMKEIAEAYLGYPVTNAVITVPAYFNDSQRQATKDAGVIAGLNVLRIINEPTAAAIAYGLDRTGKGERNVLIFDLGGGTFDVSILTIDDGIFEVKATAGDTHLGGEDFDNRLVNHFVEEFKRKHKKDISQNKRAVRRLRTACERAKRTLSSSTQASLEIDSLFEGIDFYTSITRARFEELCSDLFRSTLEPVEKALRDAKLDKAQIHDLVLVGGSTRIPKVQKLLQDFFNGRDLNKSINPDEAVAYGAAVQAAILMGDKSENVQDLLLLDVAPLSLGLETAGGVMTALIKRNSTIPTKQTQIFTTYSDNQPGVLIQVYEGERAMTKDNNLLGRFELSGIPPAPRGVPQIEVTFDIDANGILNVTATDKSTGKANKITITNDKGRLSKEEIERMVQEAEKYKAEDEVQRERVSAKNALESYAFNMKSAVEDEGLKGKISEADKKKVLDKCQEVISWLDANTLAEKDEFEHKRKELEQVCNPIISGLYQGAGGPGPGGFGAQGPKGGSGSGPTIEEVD
Profilin-1, P07737, sequence (P07737 whole entry): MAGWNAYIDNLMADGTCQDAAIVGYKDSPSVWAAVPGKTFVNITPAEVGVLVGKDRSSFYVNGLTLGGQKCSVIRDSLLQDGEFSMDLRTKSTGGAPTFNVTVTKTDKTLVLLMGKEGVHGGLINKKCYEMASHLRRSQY
Cofilin-1, sequence (P23528 whole entry): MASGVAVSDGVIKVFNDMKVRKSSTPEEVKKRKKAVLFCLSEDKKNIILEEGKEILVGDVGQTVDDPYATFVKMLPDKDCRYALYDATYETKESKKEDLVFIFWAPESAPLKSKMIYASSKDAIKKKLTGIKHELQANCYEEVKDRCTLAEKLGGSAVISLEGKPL

## Small ribosomal subunit protein uS7, P02359
[1]
  listed as a hit: yes
[2]
  listed as a hit: yes
[3]
  listed as a hit: yes

## Elongation factor 2, P13639
Actin, cytoplasmic 2
  listed as a hit: yes
[4]
  listed as a hit: yes

## Polyubiquitin-B, P0CG47
Actin, cytoplasmic 2
  listed as a hit: yes
[5]
  listed as a hit: yes
[6]
  listed as a hit: yes
[7]
  listed as a hit: yes

## Actin, alpha skeletal muscle, P68133
[8]
  listed as a hit: yes

## Profilin-1, P07737
Cofilin-1
  listed as a hit: yes

## Large ribosomal subunit protein bL19, P0A7K6
[9]
  listed as a hit: yes

## Peptidyl-prolyl cis-trans isomerase A, P62937
[4]
  listed as a hit: yes

## Large ribosomal subunit protein bL28, P0A7M2
[10]
  listed as a hit: yes

## Small ribosomal subunit protein uS4, P46781
[11]
  listed as a hit: yes

## Large ribosomal subunit protein uL4, P36578
[12]
  listed as a hit: yes
[13]
  listed as a hit: yes
[14]
  listed as a hit: yes

## Large ribosomal subunit protein eL28, P46779
[15]
  listed as a hit: yes

## Large ribosomal subunit protein bL9, P0A7R1
[16]
  listed as a hit: yes

## Large ribosomal subunit protein bL32, P0A7N4
[17]
  listed as a hit: yes

## Large ribosomal subunit protein uL16, P27635
[18]
  listed as a hit: yes
[14]
  listed as a hit: yes

## Small ribosomal subunit protein bS18, P0A7T7
[19]
  listed as a hit: yes

## Large ribosomal subunit protein bL31, P0A7M9
[20]
  listed as a hit: yes
